The labels stand for the following.
T1: UNK ZnF1-6 (called full-length) (human, UniProt Q9C0B0 30-357)
T1 sequence: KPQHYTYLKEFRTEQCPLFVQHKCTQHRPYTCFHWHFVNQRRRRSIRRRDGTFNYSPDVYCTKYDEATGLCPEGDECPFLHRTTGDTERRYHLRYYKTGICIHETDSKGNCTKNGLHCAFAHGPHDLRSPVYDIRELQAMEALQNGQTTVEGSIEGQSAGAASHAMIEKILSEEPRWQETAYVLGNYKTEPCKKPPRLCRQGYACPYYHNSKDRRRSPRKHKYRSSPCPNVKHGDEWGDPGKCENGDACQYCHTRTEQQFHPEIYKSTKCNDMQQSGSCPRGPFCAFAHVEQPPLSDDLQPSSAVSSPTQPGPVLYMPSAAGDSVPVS

B1: chr2:121605696:121605828:-|CDS|ENSG00000074054|unk|FALSE|unique (ssRNA)
RNA: GGGAGUUCUACAGUCCGACGAUCGAUAGACUAUUUCUCAGACAAACAGAAGUCUGCUGACCUUGAGCAUGACCAGACCAUGUUAGAUAAACUUGUGGAUGGACUUGCUACCUCUUGGGUGAACUCUAGCAAUUACAAGGUAAGCAACAGAGGAUUGAGCAUCA
B2: chr17:64498535:64498649:-|3pUTR|ENSG00000108654|unk|FALSE|unique (ssRNA)
RNA: GGGAGUUCUACAGUCCGACGAUCUUAAACUGAGGCUUUAAUUGAUGUUAAUGCCUUAUGUCAAAUGUAAAGUUAGAAUUUGCUAGGGCUGGGAUAGGGAGUGAUAUUUCUAGGACUUAGACAUUGAAAACUAAUUCAGCCUGUCAACAGAGGAUUGAGCAUCA
B3: ENSG00000124766:be:win_2101|3pUTR|ENSG00000124766|bound_else_gene|NA|bound_elsewhere_windowed (ssRNA)
RNA: GGGAGUUCUACAGUCCGACGAUCUGCCCCCUCUGCAGCCGGAGGAGGAGAUGUUGAGGGGAGGAGGCCAGCCAGUGUGACCGGCGCUAGGAAAUGACCCGAGAACCCCGUUGGAAGCGCAGCAGCGGGAGCUAGGGGCGGGGGCAACAGAGGAUUGAGCAUCA
B4: chr4:75812186:75812332:+|CDS|ENSG00000138768|unk|total|mutant (ssRNA)
RNA: GGGAGUUCUACAGUCCGACGAUCAGAGCAGCUGGAUUCAUCUAACCGUACCAUUGCCAUUUUACAAACUGAGAAAGACAAACCCGAGUUGGAAAUUACAGAUUCUAAAAAAGAACAAGAUGAUCUCUUGGUGCUCUUGGCCGACAACAGAGGAUUGAGCAUCA
B5: ENSG00000198589:be:win_7451|CDS|ENSG00000198589|bound_else_gene|NA|bound_elsewhere_windowed (ssRNA)
RNA: GGGAGUUCUACAGUCCGACGAUCUGAGUCCAUUGAUGUUCACAGACAAAGCCCAGCAGGAUGUUAUCAUGGUCCUCAAGUUUCCCUCCAACUCCCCUGUUACUCACGUGGCAGCCAACACCCAGCCUGGUUUGGCAACUCCCGCAACAGAGGAUUGAGCAUCA
B6: chr4:75597091:75597192:-|CDS|ENSG00000138769|unk|total|mutant (ssRNA)
RNA: GGGAGUUCUACAGUCCGACGAUCUAUAAACUAUUUAAAAUAAAAGGCUCAAAAAUUGAUGGAGAAAAAGCUGAAAAAGGCAACCGAGCUUCAAAUGCCAGCUGUCUCCAUGACAGCCGGACAAGCCACAACAAAACCGUGCCUCAACAGAGGAUUGAGCAUCA
B7: chr17:82078764:82078865:-|3pUTR|ENSG00000169710|msi1_unk|FALSE|overlapping (ssRNA)
RNA: GGGAGUUCUACAGUCCGACGAUCCCGUGGGGUCUGCGCUUGGUCUUUCUGUGCUUGGAUUUGCAUAUUUAUUGCAUUGCUGGUAGAGACCCCCAGGCCUGUCCACCCUGCCAAGACUCCUCAGGCAGCGUGUGGGUCCCGCACCAACAGAGGAUUGAGCAUCA
B8: ENSG00000136451:be:win_1451|CDS_3pUTR|ENSG00000136451|bound_else_gene|NA|bound_elsewhere_windowed (ssRNA)
RNA: GGGAGUUCUACAGUCCGACGAUCCUCCAAUGAAUCUACCCACACCUAUGACAUUAGCCGCCCCUCUCAAUAUAGCAAUGAGACCUGUAGAGAGCAUGCCUUUCUUGCCCCAAGCUUUGCCUACAUCACCGCCUUGGUAAACAGCAACAGAGGAUUGAGCAUCA
B9: chr5:173316791:173316892:-|3pUTR|ENSG00000113739|msi1|FALSE|unique (ssRNA)
RNA: GGGAGUUCUACAGUCCGACGAUCGGAAACCUUAUACCCAGAGGAAAAUACACACCUGGGGAGUACAUUUGACAAAUUUCCCUUAGGAUUUCGUUAUCUCACCUUGACCCUCAGCCAAGAUUGGUAAAGCUGCGUCCUGGCGAUCAACAGAGGAUUGAGCAUCA
B10: ENSG00000064393:stop:overlap|stop_codon|ENSG00000064393|stop_codon|NA|stop_codon (ssRNA)
RNA: GGGAGUUCUACAGUCCGACGAUCUCUCCCUGGAGAGUGGUUUUCCUGCUUUUCUGCUGCUAGAAAUGUUGCUGUAUGGGAGCUAGUACAAUAGAAAGUGCCCAGUGACUGCAGGCGACCCUUACCGAGGAUUUUAUUCAAGUACAACAGAGGAUUGAGCAUCA
B11: ENSG00000198589:be:win_4201|CDS|ENSG00000198589|bound_else_gene|NA|bound_elsewhere_windowed (ssRNA)
RNA: GGGAGUUCUACAGUCCGACGAUCGAAGCCUCUGUGACAUUUUUGCAGAGGCUAAUUAGCCUUGUGGAUGUGCUUAUAUUUGCAAGUUCUCUUGGCUUUACUGAAAUUGAAGCUGAAAAAAGUAUGUCAUCUGGAGGAAUUUUGCAACAGAGGAUUGAGCAUCA
B12: chr9:37126384:37126485:+|CDS|ENSG00000147905|unk|total|mutant (ssRNA)
RNA: GGGAGUUCUACAGUCCGACGAUCUAUCGAGAUGAGUCAUCCCGUGAACUGAGUGUUGACCGUGAGGUGGAAUUUCAACUCUACCGCCAAAUUCAUUAUGCCCAAGAUCUUGAUGAUGUCAUCAGGGAGGAAGAGCAUGAAGAACAACAGAGGAUUGAGCAUCA
B13: chr15:52550718:52550819:-|3pUTR|ENSG00000128989|msi1|total|mutant (ssRNA)
RNA: GGGAGUUCUACAGUCCGACGAUCUUUAUAUAAACUUUUUAAAUGCCGAAACUUUUUACUUCCACACUCAGUUUUGGAGACCCCCGAAUAAAAGGCUUCAAUACUCUGCAUUCCAUGCCCUCUGCCACCUGCUUUUUUUUCCCCCAACAGAGGAUUGAGCAUCA
B14: ENSG00000066084:stop:overlap|stop_codon|ENSG00000066084|stop_codon|NA|stop_codon (ssRNA)
RNA: GGGAGUUCUACAGUCCGACGAUCACUGGCAGCCACACAUCUCACCUGCUGGGACAGAACCGGCAUACAUUGAGGGGAAACAAUAGUAAAUGUCUUAGACUUUAAGAAGGAUGCUGGGCUGUGGCACGGCAUGUUUGCGAAUGUCAACAGAGGAUUGAGCAUCA
B15: chrX:150470157:150470258:+|CDS|ENSG00000013619|unk|FALSE|unique (ssRNA)
RNA: GGGAGUUCUACAGUCCGACGAUCUCCAAAUGAGCUAGAUCUUGAGAAGAUACUGGGGACGAAGCCAGAAGAGCCACUGGUUUUAGAUCAUCCCCAGGCAACCCUAAGCACAACUCCCAAGCCUUCGGUUCAGAUGUCACACUUCAACAGAGGAUUGAGCAUCA
B16: chr8:102207567:102207681:-|3pUTR|ENSG00000048392|unk|total|mutant (ssRNA)
RNA: GGGAGUUCUACAGUCCGACGAUCUAUUAAUUGCAAUGAUGUUGUAAUAAAAUACUCUCAUUUCCUUAAAAUAAUUGUGAUUCCCGGUCCCCGGAUCCCGAAUCCGAUCUUUGUAUUUUUAAUGCUCCGGGGAAGAAUAUAAGUCAACAGAGGAUUGAGCAUCA
B17: ENSG00000142634:stop:overlap|stop_codon|ENSG00000142634|stop_codon|NA|stop_codon (ssRNA)
RNA: GGGAGUUCUACAGUCCGACGAUCAGGCGGAGGAGAUGAAGCAGCGGAAAGCGGCCUUCAAGGAGCUGCAGUCCACCUUUAAGUAGCGGGGGCUGCAGCCGACCGCCCUGCUCCGGCCCCAGUGUGGUGGGCGAGGGUGGCGCACAACAGAGGAUUGAGCAUCA
B18: ENSG00000100154:stop:overlap|stop_codon|ENSG00000100154|stop_codon|NA|stop_codon (ssRNA)
RNA: GGGAGUUCUACAGUCCGACGAUCAGCCAGUGAAGGCAGGUGACACUUACCUCCACCAGGUGAUGCAGGCUGUGGUGAUAAACUAGAGUGUGAAGAGCUCAGAGUGCAGCCUCUGGCCUUGCCACUCACAAGCUGUAGGACACUCAACAGAGGAUUGAGCAUCA
B19: chr18:33333173:33333394:-|CDS|ENSG00000166960|control|control|control (ssRNA)
RNA: GGGAGUUCUACAGUCCGACGAUCACAUUUUGAAAAACAAAAGACAGAGUUAGAAGAAGCAAAUGCAAAGAUUCAAGCAGACAUAGACUACAUGAAUGAACAUGGCCCUCUACUGGACUCUAAGCAGAAUCAGGAACUUCAAGACAACAGAGGAUUGAGCAUCA
B20: chr3:142163631:142163732:-|3pUTR|ENSG00000175066|unk|total|mutant (ssRNA)
RNA: GGGAGUUCUACAGUCCGACGAUCCCCAAAGUGCUGGGAUUGCAGCCGUGAACCACUGCACCCAGCCAAUGGGUGUAAUUUCACCGGAAAUAAUUCUUUUUGUCAGAAUGUACUGAAUUGUAAUAUUAAUACCUGAAAAUUUGUCAACAGAGGAUUGAGCAUCA
B21: ENSG00000101596:stop:overlap|stop_codon|ENSG00000101596|stop_codon|NA|stop_codon (ssRNA)
RNA: GGGAGUUCUACAGUCCGACGAUCUUAGUUGUAAUAAAAUAAAAGAUAAUGACAAAGAAGAUGGCUGCUUCUAUUUCAGGUUAUAGUUGAAGUCCUGCCUAAUCAACCUGUGAAGUUAGUACCUAAAAUUAAACCACCUACACCCAACAGAGGAUUGAGCAUCA
B22: chr20:18487131:18487232:-|3pUTR|ENSG00000089050|msi1|FALSE|unique (ssRNA)
RNA: GGGAGUUCUACAGUCCGACGAUCAAAUAUAGUAACCAGUAACCACAGCUAGCUGUAAAAUUGAAAAUUCAGUUCAGUCAAACUAGCCAUAUUUCAAGUGCUCAACAGCCACUGGUGGCUAUUGGUUACCUUACUGACCAGCCACAACAGAGGAUUGAGCAUCA

For 22 molecules, binding signal results are on record in article PMC12136788.

In all, about 5,800 sequences were measured (“enrichment r”: median about 0.68, highest 2% from about 11 on). These entries were drawn from the full list.

The assay deals with T1, UNK ZnF1-6 (called full-length). As to the kind of experiment: nsRBNS (natural sequence RNA bind-n-seq); RBNS binding buffer (assumed for nsRBNS): 25 mM Tris pH 7.5, 150 mM KCl, 3 mM MgCl2, 0.01% Triton X-100, 500 ug/ml BSA, 20 U/ml SUPERase-In, 4 C; UNK is unkempt and MSI1 is Musashi-1; names of the RNAs are library labels; protein concentration not given here; high values mean tight binding.
Regarding B1, the binding signal stood at 0.726 enrichment R.
As for B2, the figure is 0.878 enrichment R.
The same measure for B3: 1.41 enrichment R; for B4: 0.434 enrichment R.
Molecule B5 had a binding signal of 0.743 enrichment R.
Molecule B6 showed a binding signal of 0.872 enrichment R.
As for B7, the figure is 0.749 enrichment R.
On to B8, for which the binding signal turned out to be 1.48 enrichment R.
As for B9, the figure is 0.601 enrichment R; as for B10, 0.569 enrichment R.
The same measure for B11: 0.355 enrichment R.
The same measure for B12: 0.413 enrichment R.
The molecule B13 displayed a binding signal of 1.03 enrichment R.
As for B14, the figure is 1.59 enrichment R; as for B15, 0.539 enrichment R.
The same measure for B16: 0.334 enrichment R.
As for B17, the figure is 1.43 enrichment R; as for B18, 0.552 enrichment R; as for B19, 0.467 enrichment R.
In turn, B20 registered a binding signal of 0.381 enrichment R.
B21 displayed a binding signal of 1.46 enrichment R.
The same measure for B22: 0.375 enrichment R.
